This passage reports animals results from the supplement of paper PMC6718421.

The test system of this assay is Caenorhabditis elegans N2 (wild type). Nature of the assay: animals with crystals or spheres in anterior pharynx; higher = more object (crystal/sphere) accumulation. The following applies: 30 µM; 48 h; genotype: wild type N2; stage: L1 start. As for the experimental part:
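Synchronized wild-type (N2) C. elegans L1 larvae (50 per well) were incubated in liquid NGM with E. coli HB101 and 30 uM of each wactive for 48 h. Live worms were scored by DIC and polarized-light microscopy for birefringent crystals or non-birefringent spheres in the anterior pharynx. At least 3 biological replicates were run with at least 20 worms each; the value is the mean % of animals carrying objects.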
In turn, `CCOc1ccc(/C=C/[N+](=O)[O-])cc1` [wact-385] registered an animals of 0%.

As to `Fc1ccc(N2CCN(Cc3cccc(Br)c3)CC2)cc1` [wact-30], the animals is 0%.
